Experimental data: PubChem BioAssay AID1159580 (chemical genetic matrix, 2015)
The campaign covered roughly 5,500 compounds. About 2,000 (36%) were called active. About 18% were inconclusive and are not listed. Cut-off read from the data, not from the text of the source: active = normalized growth mostly below about 0.91 (no sharp cut-off); inconclusive = no clear call, values can overlap the other calls; inactive = mostly above about 0.92. This is one part of the list.

Assay: chemical genetic growth profiling, strain panel (AID 1159580);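 note: tested at 20 µM; growth read once vehicle control cultures reached saturation at 30 °C; 1 = growth at the plate median or of vehicle wells; lower values mean less growth of the strain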
Conditions: growth OD
[1] = S. cerevisiae deletion strains, locus YGR229C, strain SMI1, active compounds read low
[2] = S. cerevisiae deletion strains, locus YMR307W, strain GAS1, active compounds read low

Measured: normalized growth

COc1cc2c(c(OC)c1OC)-c1ccc(O)c(=O)cc1[C@@H](NC(C)=O)CC2
inactive: S. cerevisiae deletion strains, locus YBR021W, strain FUR4, active compounds read low 0.865 | S. cerevisiae deletion strains, locus YBR229C, strain ROT2, active compounds read low 0.962 | S. cerevisiae deletion strains, locus YCL029C, strain bik1, active compounds read low 0.982 | S. cerevisiae deletion strains, locus YDL192W, strain arf1, active compounds read low 0.978 | S. cerevisiae deletion strains, locus YDR318W, strain mcm21, active compounds read low 0.94 | S. cerevisiae deletion strains, locus YDR388W, active compounds read low 1 | S. cerevisiae deletion strains, locus YDR502C, strain sam2, active compounds read low 0.93 | S. cerevisiae deletion strains, locus YER110C, active compounds read low 1.03 | S. cerevisiae deletion strains, locus YER155C, strain BEM2, active compounds read low 0.98 | S. cerevisiae deletion strains, locus YGL078C, strain dbp3, active compounds read low 0.957 | S. cerevisiae deletion strains, locus YGR135W, strain pre9, active compounds read low 0.945 | S. cerevisiae deletion strains, locus YGR252W, strain gcn5, active compounds read low 0.879 | S. cerevisiae deletion strains, locus YHR094C, strain hxt1, active compounds read low 0.988 | S. cerevisiae deletion strains, locus YHR200W, strain rpn10, active compounds read low 0.977 | S. cerevisiae deletion strains, locus YIR030C, strain dcg1, active compounds read low 0.988 | S. cerevisiae deletion strains, locus YJL168C, strain set2, active compounds read low 1 | S. cerevisiae deletion strains, locus YKL009W, strain mrt4, active compounds read low 0.984 | S. cerevisiae deletion strains, locus YKL068W, active compounds read low 0.968 | S. cerevisiae deletion strains, locus YLR102C, strain apc9, active compounds read low 1.02 | S. cerevisiae deletion strains, locus YLR262C, strain YPT6, active compounds read low 0.72 | S. cerevisiae deletion strains, locus YLR342W, strain FKS1 (second series), active compounds read low 0.801 | S. cerevisiae deletion strains, locus YLR371W, strain rom2, active compounds read low 0.933 | S. cerevisiae deletion strains, locus YLR418C, strain cdc73, active compounds read low 0.841 | S. cerevisiae deletion strains, locus YML032C, strain rad52, active compounds read low 1 | S. cerevisiae deletion strains, locus YML124C, strain tub3, active compounds read low 1 | S. cerevisiae deletion strains, locus YMR078C, strain ctf18, active compounds read low 1.01 | S. cerevisiae deletion strains, locus YMR223W, strain ubp8, active compounds read low 0.938 | S. cerevisiae deletion strains, locus YNL250W, strain rad50, active compounds read low 0.968 | S. cerevisiae deletion strains, locus YNL307C, strain MCK1, active compounds read low 1.01 | S. cerevisiae deletion strains, locus YNR052C, strain pop2, active compounds read low 0.961 | S. cerevisiae deletion strains, locus YOL012C, strain htz1 0.984 | S. cerevisiae deletion strains, locus YOL147C, strain pex11, active compounds read low 1.01 | S. cerevisiae deletion strains, locus YOR136W, strain idh2, active compounds read low 0.988 | S. cerevisiae deletion strains, locus YOR144C, strain elg1, active compounds read low 0.97 | S. cerevisiae deletion strains, locus YOR184W, strain ser1, active compounds read low 1 | S. cerevisiae deletion strains, locus YOR316C, strain cot1, active compounds read low 1.02 | S. cerevisiae deletion strains, locus YPR119W, strain clb2, active compounds read low 1.03 | S. cerevisiae deletion strains, locus YPR141C, strain kar3, active compounds read low 0.997 | S. cerevisiae deletion strains, locus YPR163C, strain tif3, active compounds read low 1.01 | S. cerevisiae deletion strains, locus YPR167C, strain met16, active compounds read low 0.929
active: S. cerevisiae deletion strains, locus YDL035C, strain GPR1, active compounds read low 0.543 | S. cerevisiae deletion strains, locus YDL074C, strain BRE1, active compounds read low 0.515 | S. cerevisiae deletion strains, locus YDL101C, strain DUN1, active compounds read low 0.715 | S. cerevisiae deletion strains, locus YDL134C, strain PPH21, active compounds read low 0.87 | S. cerevisiae deletion strains, locus YDL185W, strain tfp1, active compounds read low 0.323 | S. cerevisiae deletion strains, locus YDR101C, strain arx1, active compounds read low 0.904 | S. cerevisiae deletion strains, locus YDR162C, strain NBP2, active compounds read low 0.382 | S. cerevisiae deletion strains, locus YEL061C, strain CIN8, active compounds read low 0.819 | S. cerevisiae deletion strains, locus YER167W, strain BCK2, active compounds read low 0.798 | S. cerevisiae deletion strains, locus YGL086W, strain mad1, active compounds read low 0.882 | S. cerevisiae deletion strains, locus YGL248W, strain PDE1, active compounds read low 0.744 | S. cerevisiae deletion strains, locus YGR078C, strain PAC10, active compounds read low 0.729 | [1] 0.247 | S. cerevisiae deletion strains, locus YHR030C, strain SLT2, active compounds read low 0.879 | S. cerevisiae deletion strains, locus YHR079C, strain IRE1 (second series), active compounds read low 0.851 | S. cerevisiae deletion strains, locus YHR129C, strain ARP1, active compounds read low 0.764 | S. cerevisiae deletion strains, locus YIL066C, strain RNR3, active compounds read low 0.543 | S. cerevisiae deletion strains, locus YIL073C, strain SPO22, active compounds read low 0.355 | S. cerevisiae deletion strains, locus YIL125W, strain kgd1, active compounds read low 0.881 | S. cerevisiae deletion strains, locus YJL095W, strain BCK1, active compounds read low 0.722 | S. cerevisiae deletion strains, locus YJL134W, strain LCB3, active compounds read low 0.913 | S. cerevisiae deletion strains, locus YJL187C, strain SWE1 (second series), active compounds read low 0.59 | S. cerevisiae deletion strains, locus YJR043C, strain POL32, active compounds read low 0.55 | S. cerevisiae deletion strains, locus YKL085W, strain MDH1 (second series), active compounds read low 0.91 | S. cerevisiae deletion strains, locus YKL085W, strain MDH1, active compounds read low 0.91 | S. cerevisiae deletion strains, locus YKL190W, strain CNB1, active compounds read low 0.593 | S. cerevisiae deletion strains, locus YKR001C, strain vps1, active compounds read low 0.889 | S. cerevisiae deletion strains, locus YLR039C, strain RIC1, active compounds read low 0.454 | S. cerevisiae deletion strains, locus YLR058C, strain SHM2, active compounds read low 0.691 | S. cerevisiae deletion strains, locus YLR268W, strain sec22, active compounds read low 0.852 | S. cerevisiae deletion strains, locus YLR330W, strain CHS5, active compounds read low 0.886 | S. cerevisiae deletion strains, locus YML016C, strain PPZ1, active compounds read low 0.829 | [2] 0.577 | S. cerevisiae deletion strains, locus YNL067W, strain RPL9B, active compounds read low 0.732 | S. cerevisiae deletion strains, locus YNL233W, strain BNI4, active compounds read low 0.81 | S. cerevisiae deletion strains, locus YNL271C, strain bni1, active compounds read low 0.843 | S. cerevisiae deletion strains, locus YNL298W, strain CLA4, active compounds read low 0.891 | S. cerevisiae deletion strains, locus YNL322C, strain KRE1, active compounds read low 0.639 | S. cerevisiae deletion strains, locus YOL006C, strain TOP1, active compounds read low 0.198 | S. cerevisiae deletion strains, locus YOR061W, strain CKA2, active compounds read low 0.753 | S. cerevisiae deletion strains, locus YOR069W, strain VPS5, active compounds read low 0.896 | S. cerevisiae deletion strains, locus YPL055C, strain LGE1, active compounds read low 0.436 | S. cerevisiae deletion strains, locus YPL241C, strain CIN2, active compounds read low 0.9 | S. cerevisiae deletion strains, strain wtn01, active compounds read low 0.881 | S. cerevisiae strains, strain wild type, active compounds read low 0.285

COc1cc2c(c(OC)c1OC)-c1ccc(OC)c(=O)cc1C(NC(C)=O)CC2 (stereo unspecified)
inactive: S. cerevisiae deletion strains, locus YAL040C, strain CLN3, active compounds read low 0.95 | S. cerevisiae deletion strains, locus YDR150W, strain NUM1, active compounds read low 1.03 | S. cerevisiae deletion strains, locus YDR363W, strain ESC2, active compounds read low 1 | S. cerevisiae deletion strains, locus YER002W, strain NOP16, active compounds read low 1.01 | [1] 1 | [2] 0.984 | S. cerevisiae deletion strains, locus YNL153C, strain GIM3, active compounds read low 1.06 | S. cerevisiae deletion strains, locus YNL175C, strain NOP13, active compounds read low 1.01 | S. cerevisiae deletion strains, locus YNL197C, strain WHI3, active compounds read low 1.01 | S. cerevisiae deletion strains, locus YNL224C, strain SQS1, active compounds read low 1 | S. cerevisiae deletion strains, locus YOR083W, strain WHI5 (second series), active compounds read low 1.02
